Bioassay records: PubChem BioAssay, The Scripps Research Institute Molecular Screening Center
TEAD-YAP inh: TEAD-YAP interaction inhibition. actives 1.4% (n = 640,000). HEK-TIYL cells, TEAD-Gal4/YAP UAS-luciferase luminescence. inhibition, % at 9.12 µM; in the data active = inhibition above about 32%;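 note: 0% = median of test compound wells and 100% = reference inhibitor wells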
GPR151 ag: human GPR151 activation; PathHunter beta-arrestin GPR151 cells, luminescence; activation, % at 11.2 µM; actives 1% (n = 650,000); AID 1508602; in the data active = activation above about 4.9%;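 note: 0% = median of compound wells and 100% = cells with positive control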
FBW7 act: human FBW7 E3 ligase activation, primary screen. normalized activity (activation), % at 26.1 µM. actives 0.13% (n = 650,000). AlphaScreen FBW7–phospho-cyclin E peptide binding, activator screen. Q969H0; in the data active = normalized activity above about 1.9%;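 note: purified mutant Fbw7 with reduced substrate affinity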
MITF primary: human MITF inhibition, primary screen | AlphaScreen MITF homodimerization, bead proximity signal | inhibition, % at 2.6 µM | actives 0.91% (n = 650,000) | AID 1259374; in the data active = inhibition above about 50%;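 note: 0% = vehicle wells with protein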
Target sequence (O75030 whole entry, looked up): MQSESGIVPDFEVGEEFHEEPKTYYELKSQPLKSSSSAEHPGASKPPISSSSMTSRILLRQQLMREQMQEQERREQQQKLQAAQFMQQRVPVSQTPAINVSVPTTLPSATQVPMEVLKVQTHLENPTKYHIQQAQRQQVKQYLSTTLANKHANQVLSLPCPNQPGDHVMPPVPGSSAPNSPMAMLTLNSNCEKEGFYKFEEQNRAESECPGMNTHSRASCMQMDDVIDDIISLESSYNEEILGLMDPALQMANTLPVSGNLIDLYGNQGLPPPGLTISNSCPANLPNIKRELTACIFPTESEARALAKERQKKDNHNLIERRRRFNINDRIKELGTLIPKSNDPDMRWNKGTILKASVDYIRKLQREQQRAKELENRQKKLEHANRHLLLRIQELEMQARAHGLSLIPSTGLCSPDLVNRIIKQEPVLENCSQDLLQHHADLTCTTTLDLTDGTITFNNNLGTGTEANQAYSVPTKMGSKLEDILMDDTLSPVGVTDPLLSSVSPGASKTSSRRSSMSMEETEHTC
GPR151 confirm: confirmation of human GPR151 activators; shares compounds with GPR151 ag; GPR151 PathHunter beta-arrestin cells, luminescence, 90 min; % of EA-reagent control over plate median; activation, % at 11.2 µM; 6,700 tested, under 10 active; AID 1508609;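 active = mean percent activation across replicates above the confirmation screen cutoff of 4.91%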
GPR119 ag: GPR119 activation, counter-screen for GPR151 activators | shares compounds with GPR151 ag | GPR119 PathHunter beta-arrestin cells, luminescence, 90 min; 0 = compound-well median, 100 = enzyme-acceptor control | activation, % at 11.2 µM | actives 0.3% (n = 6,700);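 active = mean percent activation in the counterscreen above 29.09%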;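 note: counterscreen on off-target GPR119 to flag nonselective hits from the GPR151 activator screen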
Starred values were filed as active, the others as inactive; · = no result given; ! = repeats disagree. Hits are enriched below; roughly 3.4% of the tested compounds scored in any of these assays.

SMILES	TEAD-YAP inh	GPR151 ag	FBW7 act	MITF primary	GPR151 confirm	GPR119 ag
COc1ccc(N2CC(NC(=O)NC(c3ccccc3)c3ccccc3)CC2=O)cc1 (centres undefined)	10.9	6.1*	0.0	-7.3	0.3	1.2
C=CCOC(=O)CCN1C(=O)c2ccccc2C1=O	-4.0	19.8*	0.0	3.7	-0.6	-10.4
CC(NC(=O)c1cnc2scc(-c3ccc(Cl)s3)n2c1=O)c1ccc(F)cc1 (centres undefined)	1.8	-0.6	0.2	-0.8	·	·
COc1ccccc1C(=O)COC(=O)C1(C)CC1(Cl)Cl (centres undefined)	-30.6	7.6*	0.1	-2.2	2.4	12.6
CCCNC(=O)c1ccc2c(c1)NC(=O)c1ccccc1S2	-0.7	1.2	0.0	-1.9	·	·
COc1ccc(/C=C/C(=O)Nc2ccccc2C)cc1OC	5.5	0.7	-0.2	11.0	·	·
CC(C)CCN1CCNC(=O)C1CC(=O)NCC1(c2ccccc2)CCOCC1 (centres undefined)	5.3	6.1*	-0.1	9.7	1.4	4.8
O=C(Cn1ncc2ccccc2c1=O)NNC(=S)NC1CC2CCC1C2 (centres undefined)	5.3	10.3*	0.6	4.9	0.1	8.3
Cc1c(Cl)cccc1NC(=O)CSCC(=O)Nc1ccc(Br)cc1	11.0	6.4*	0.1	7.1	0.8	17.9
CC(C)N(C(=O)C[n+]1cccc(/C=N/O)c1)C(C)C	-4.8	0.7	0.3	5.6	·	·
CC(=O)n1cc(/C=c2\sc3nc4cc(C)c(C)cc4n3c2=O)c(-c2ccc(F)cc2)n1	-6.8	6.1*	0.0	-12.1	1.1	-7.1
CCOC(=O)C1(CC2CCCCO2)CCN(C(=O)COc2ccc(Cl)cc2)CC1 (centres undefined)	8.6	-1.6	0.6	2.4	·	·
CCOc1ccccc1NC(=O)c1cc(C(C)(C)C)oc1C	7.1	-1.3	0.5	2.9	·	·
COc1ccc(NC(=O)C(=O)NCc2ccncc2)cc1	4.1	5.1*	-0.1	0.6	-1.3	-13.7
COc1cc(-c2cnc3c(Nc4ccc5[nH]ccc5c4)nccn23)cc(OC)c1OC	0.6	-0.8	0.0	7.5	·	·
c1cncc(CNc2nc(N3CCC(N4CCOCC4)CC3)nc3c2ncn3-c2ccsc2)c1	9.1	-0.4	-0.4	8.9	·	·
CCCNS(=O)(=O)c1ccc(F)c(C(=O)Nc2cc(Cl)ccc2OC)c1	-10.3	5.8*	0.7	8.0	-1.0	-2.0
COc1ccc(-n2nc(C(=O)NCC(=O)N3CCCC3)c3ccccc3c2=O)cc1	-2.3	0.3	0.1	7.4	·	·
CC1=C(C(=O)OCc2ccccc2)C(c2cccc(Cl)c2)NC(=O)N1 (centres undefined)	-21.8	5.0*	-0.1	-10.4	0.9	-3.1
NC(=O)CC1C(=O)N(c2ccc(Cl)cc2)C(=S)N1Cc1cccnc1 (centres undefined)	7.4	5.4*	0.0	7.3	-0.1	2.6
O=C(Nc1cc(Oc2cccc(Cl)c2)cc([N+](=O)[O-])c1)c1ccncc1	4.2	-0.6	0.0	8.8	·	·
C=CCNC(=O)c1ccccc1NC(=O)CN(c1cccc(Cl)c1C)S(C)(=O)=O	2.8	5.2*	-0.1	-3.3	0.0	-4.7
O=C(O)c1cc(S(=O)(=O)Nc2ccccc2F)c(Cl)cc1Cl	-6.2	1.0	0.3	18.7	·	·
CCCNc1cc(-c2csc3ccccc23)nc(N)n1	5.3	0.1	-0.1	2.7	·	·
CCOC(=O)c1ccccc1NC(=O)COC(=O)CN1C(=O)NC(C)(C)C1=O	0.8	0.9	-0.1	-8.4	·	·
SMILES	TEAD-YAP inh	GPR151 ag	FBW7 act	MITF primary	GPR151 confirm	GPR119 ag
CN(NS(=O)(=O)c1ccc2ccccc2c1)c1ccccc1	-0.2	7.6*	0.0	5.2	0.5	1.4
O=C(NN1C(=O)/C(=C\c2ccco2)SC1=S)c1ccccc1Cl	1.3	-0.3	-0.5	34.8	·	·
Cc1ccc(C2C3=C(CC(c4ccc(Cl)c(Cl)c4)CC3=O)Nc3ccccc3N2C(=O)/C=C/c2ccccc2)cc1 (centres undefined)	4.6	-0.4	0.0	-0.6	·	·
Cc1ccc(N2C(=O)c3ccc(C(=O)N4CCCCC4C)cc3C2=O)cc1 (centres undefined)	3.2	5.0*	0.1	14.8	-0.1	10.8
COc1ccc(NC(=O)C2C3NC(=S)NC2(C)Oc2ccc(OC)cc23)cc1 (centres undefined)	7.2	0.4	0.1	-3.4	·	·
CCOc1cc(S(=O)(=O)n2nnc3ccccc32)ccc1F	8.6	5.1*	-0.6	-19.8	0.3	15.0
O=S(=O)(NCC1(CO)CC1)c1ccc(Br)cc1	-5.0	-1.0	0.0	-6.1	·	·
COc1ccc(-c2oc3c(CC=C(C)C)c(O[C@@H]4O[C@H](CO)[C@@H](O)[C@H](O)[C@H]4O)cc(O)c3c(=O)c2O[C@@H]2O[C@@H](C)[C@H](O)[C@@H](O)[C@H]2O)cc1	-0.1	6.8*!	0.0	-3.8	0.3	-7.9
Cc1cc(C(=O)Nc2ccc3ccccc3c2)oc1C	-18.1	-1.9	-0.1	9.2	·	·
CCOC(=O)C(=O)Nc1nnc(C(C)C)s1	8.3	1.6	-0.1	29.6	·	·
CC(=O)n1c2ccccc2c2cc(Br)ccc21	1.6	0.1	-0.1	-7.2	·	·
COc1ccc(CCNc2nc(N3CCN(c4ccccn4)CC3)nc3c2ncn3-c2ccsc2)cc1	2.5	1.5	-0.1	0.1	·	·
CC(=O)c1cccc(OCCCCOc2cccc(C(C)=O)c2)c1	2.5	-0.6	0.0	-12.4	·	·
O=C(NCc1nc(-c2ccncc2)n[nH]1)C(c1ccccc1)C1CCCCC1 (centres undefined)	-0.1	7.1*	-0.2	-6.1	0.5	-1.7
O=C(Nc1cc(Oc2ccc3c(c2)CCC3)cc([N+](=O)[O-])c1)c1nn2c(C(F)(F)F)cc(-c3ccc(F)cc3)nc2c1Cl	-4.8	-0.2	0.2	14.8	·	·
Cc1cc(Nc2c(C)cccc2C)n2ncnc2n1	-5.3	-0.7	0.1	0.1	·	·
Cc1c(C(=O)Nc2ccc3oc(-c4cccnc4)nc3c2)cccc1[N+](=O)[O-]	-3.2	11.2*	0.0	13.7	-0.8	0.4
COc1ccc(/C=N/Nc2nc(C)c([N+](=O)[O-])c(N(C)c3ccccc3)n2)cc1OC	14.4	5.5*	-0.2	-1.1	0.7	1.6
COc1ccc(C2C3C(C)=NN=C3CC(C)(O)C2C(C)=O)cc1 (centres undefined)	-1.2	6.6*	0.0	12.7	1.9	10.9
CC(O)CNc1nc2ccccc2n1CC(=O)N1CCc2ccccc21 (centres undefined)	6.5	10.0*	-0.2	0.0	-0.5	8.6
COc1ccc(S(=O)(=O)Nc2ccccc2SC)cc1Br	-2.6	5.7*	1.0	15.8	-0.5	4.3
O=C(NC(=S)Nc1ccccc1C(=O)O)c1cncc(Br)c1	5.7	-0.9	0.1	17.4	·	·
O=C(O)CCC/C=C\C[C@@H]1[C@@H](/C=C/[C@H](O)CCc2ccccc2)[C@H](O)C[C@@H]1O	·	5.6*	·	-14.7	1.1	5.5
CCCNC(=O)c1nnc(Cc2c(F)cccc2Cl)o1	0.2	-0.6	0.0	-7.0	·	·
COc1ccc(CNC(=O)c2cn(C)c(=O)c3c2c2ccccc2n3C)c(OC)c1	9.1	-0.3	0.0	1.5	·	·
Cc1cc(SCC(=O)N2CCN(c3ccccc3)CC2)nc(=O)[nH]1	13.6	-0.1	0.0	-3.6	·	·
O=C(Nc1ccc(F)cc1F)c1cc2nc(-c3ccc(Br)cc3)cc(C(F)(F)F)n2n1	5.1	-1.4	-0.1	10.5	·	·
